In PubChem BioAssay (NCI):
The panel holds about 83,000 compounds, 20% with a hit somewhere; the sample as a whole holds those more often.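 Percent growth is the endpoint: 0 to 100 indicates growth inhibition (40 means 60% inhibition), 0 means no net growth, and negative values indicate cell death.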 Values without a mark were called inactive. Activity calls are given as the source filed them. The calls were made as follows: active = growth percent below 10; inactive = the rest.

What follows are compounds tested on NCI-H522 lung (assay: NCI-60 one-dose screen, 48 h (100 = growth as untreated, 0 = no growth, -100 = all killed)). Settings: 10 µM.

Structure (SMILES) | growth
Nc1cc(-c2ccc(Cl)cc2)nn1-c1nc2ccccc2nc1Cc1ccccc1 | 85.7%
Fc1ccc(C(c2ccc(F)cc2)C(Cl)Cl)cc1 | 93.8%
COc1ccc(/C=C2\CCCC3C2=Nc2ccccc2NC3c2ccc(OC)cc2)cc1 (stereo unspecified) | 6.67% (active)
CCCCCCCCCCCC[n+]1c(C)cc(N)c2ccccc21 | -29.7% (active)
Cc1cn(-c2cc(F)cc(NC(=O)c3ccc(C)c(Nc4nccc(-c5cccnc5)n4)c3)c2)cn1 | 11.5%
O=C1NC(=O)c2c(CCCSc3nc4ccccc4c(=O)n3CCc3ccccc3)cccc21 | 89.3%
Cc1cc(O)ccc1C1=NN(c2ccc(S(C)(=O)=O)cc2)C(=O)CC1 | 2.39% (active)
N#Cc1c(-c2ccc(Cl)cc2)n(O)c2ccccc12 | 10.7%
N#CC1=CC2CN(Cc3ccccc3)C1C1C(=O)N(c3ccccc3)C(=O)C21 (stereo unspecified) | 106%
COc1ccc(C(=O)c2ccccc2CN2C(=O)c3ccccc3C2=O)cc1 | 95.3%
CCc1ccc(C2=NN(c3ccc(S(C)(=O)=O)cc3)C(=O)CC2)cc1 | -1.27% (active)

Each compound was assayed on A549/ATCC NSCLC in the same assay as above. Settings: 10 µM.

Structure (SMILES) | growth
COc1ccc(C(=O)N2C=Cc3ccccc3C2C#N)cc1 (stereo unspecified) | 101%
O=c1cn[nH]c2ccc(Br)cc12 | 102%
O=[N+]([O-])c1ccc(/C(=C/c2ccccc2)[n+]2ccccc2)cc1 | 99.7%
CCOc1ccccc1/C=N\N=C(\N)N/N=C/c1ccccc1OCC | 39.4%
NC1=CC(=O)C(=O)c2cccnc21 | 43.9%
COc1ccc(-c2nn(-c3cccc(Cl)c3)cc2-c2c(C#N)c(N)n(N)c(=O)c2C#N)cc1 | 66.2%
COc1ccc(-c2nn(-c3cccc(Cl)c3)cc2-c2c(C#N)c(=O)n3[nH]c(-c4ccc(C)cc4)nc3c2C#N)cc1 | 50.5%
Nc1ncc(-c2cnn(C3CCNCC3)c2)cc1-c1nc2ccccc2o1 | 7.74% (active)
COC(=O)CC[C@@H](C)[C@H]1CC[C@H]2[C@@H]3CC[C@@H]4C[C@H](O)CC[C@]4(C)[C@H]3C[C@H](O)[C@]12C | 102%
Cc1ccc(C(=O)C2C(=O)C3CCC2C3)cc1 (stereo unspecified) | 102%
S=C1N(c2ccccc2)CN(C2CCCCC2)CN1c1ccccc1 | 45.5%
COc1ccc(/C(=N\N)C(=O)c2ccccc2)cc1 (tested in a mixture with another compound) | 90.4%
COC(=O)c1c[nH]c2cc(OC(C)C)c(OC(C)C)cc2c1=O | 61.8%
O[C@@H]1CO[C@H]2[C@@H]1OC[C@@H]2O | 96.9%
CC(=O)Nc1ccc(S(=O)(=O)c2ccnc3cc(Cl)ccc23)cc1 | 85.3%
COC(=O)C1OC1c1cc([N+](=O)[O-])ccc1OC (stereo unspecified) | 103%
Cc1cc(NC(=O)c2ccc(C)c(Nc3nccc(-c4cccnc4)n3)c2)cc(-n2cnc(C)c2)c1 | 47.1%
COc1cc2c(Nc3ccc(-c4ccc(N)cc4)cc3)ncnc2c(OC)c1OC | 29.2%

Structure (SMILES) | growth
COc1nc2c(c(=O)n1C)CN(c1ccccc1)C(=O)C(C)N2 (stereo unspecified) | 99.2%
CN(C)CCC1(c2ccccc2)CCN(C)C1=O (stereo unspecified) | 105%
CCOC(=O)N/N=C/c1ccc(OC)c(OC)c1 | 102%
CC(C)(C)OC(=O)CC(S(=O)(=O)c1ccccc1)S(=O)(=O)c1ccccc1 | 112%
CN(C)c1ncnc2c1nnn2C1OC(CO)C(O)C1O (stereo unspecified) | 36.3%
Nc1cc(-c2ccc(Cl)cc2)nn1-c1nc2ccccc2nc1Cc1ccccc1 | 78%
Fc1ccc(C(c2ccc(F)cc2)C(Cl)Cl)cc1 | 102%
COc1ccc(/C=C2\CCCC3C2=Nc2ccccc2NC3c2ccc(OC)cc2)cc1 (stereo unspecified) | 88.5%
CCCCCCCCCCCC[n+]1c(C)cc(N)c2ccccc21 | 57%
Cc1cn(-c2cc(F)cc(NC(=O)c3ccc(C)c(Nc4nccc(-c5cccnc5)n4)c3)c2)cn1 | 19.3%
O=C1NC(=O)c2c(CCCSc3nc4ccccc4c(=O)n3CCc3ccccc3)cccc21 | 89.4%
Cc1cc(O)ccc1C1=NN(c2ccc(S(C)(=O)=O)cc2)C(=O)CC1 | 72.2%
N#Cc1c(-c2ccc(Cl)cc2)n(O)c2ccccc12 | 26.9%
N#CC1=CC2CN(Cc3ccccc3)C1C1C(=O)N(c3ccccc3)C(=O)C21 (stereo unspecified) | 95.5%
Nc1nc(-c2ccc(Cl)cc2)cc(-c2cc3ccccc3oc2=O)n1 | 103%
COc1ccc(C(=O)c2ccccc2CN2C(=O)c3ccccc3C2=O)cc1 | 98.9%
CCc1ccc(C2=NN(c3ccc(S(C)(=O)=O)cc3)C(=O)CC2)cc1 | 35.6%
